Data on 15 molecules can be found in PubChem BioAssay.

Test [1] in a line: liver-stage malaria parasite growth inhibition, primary screen, cell-based, HepG2, luciferase luminescence, HepG2 viability (AID 624349; in the data active means parasite load remaining mostly below about 12%, no sharp cut-off; inactive means mostly above about 10%;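 further: 100% = mean of DMSO negative control wells on the same plate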). The following applies: P. berghei liver stage in HepG2, luciferase luminescence, concentration not given here; parasite load remaining: stronger effect = lower value; viability: measured here: HepG2 viability without parasites.
The nature of test [2]: Cy5 fluorescence interference with SSB-bound oligo, artefact control for HCV NS3 helicase inhibitor project, biochemical, NIH Clinical Collection, E. coli SSB (AID 743268).
Test [3] deals with Hepatitis C virus NS3 helicase. The test can be described thus: HCV NS3 helicase inhibitors, primary screen, biochemical, fluorescence polarization, NIH Clinical Collection (AID 743270). Particulars: NS3 helicase binding to Cy5-dT15 DNA, stronger effect = higher value, concentration not given here. In general terms: In fluorescence polarisation assays a small probe gives low polarisation when free and higher when bound to something large.

The target of test [4] is Single-stranded DNA-binding protein (Escherichia coli (strain K12)) (UniProt P0AGE0). The test can be described thus: E. coli SSB displacement from DNA, counter-screen for HCV NS3 helicase inhibitor project, biochemical, fluorescence polarization, NIH Clinical Collection (AID 743271; in the data active means inhibition above about 28%). The following applies: stronger effect = higher value, concentration not given here. A general note: The purpose of a counterscreen is to sort out artefacts and off-target activity.

Test [5] can be described thus: fluorescence interference in NS3h assay format, artefact control for HCV NS3 helicase inhibitor project, biochemical, NIH Clinical Collection (AID 743272).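 Further: HCV NS3 helicase with a Cy5 labelled single stranded DNA probe.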 Particulars: fluorescence interference counterscreen, stronger effect = lower value.
For test [6], the system named is Neuropilin-2 / VEGF-C interaction (human). The test can be described thus: inhibitors of NRP2–VEGF-C binding, biochemical, microplate binding format, z-score (AID 743281). Particulars: microplate NRP2/VEGF-C binding assay; stronger effect = lower value.
Test [7] is described as follows: stimulators of nuclear beta-catenin in C2C12, primary screen, imaging, WNT3A-conditioned medium, mouse C2C12, NPC library (AID 1117326; in the data active means nuclear beta-catenin stimulation mostly above about 4.2%, no sharp cut-off; inactive means mostly below about 10%). The following applies: stronger effect = higher value.
The subject of test [8] is Hepatitis C virus NS3 helicase. The test is described as follows: HCV NS3 helicase inhibitors, primary screen, biochemical, fluorescence polarization, LOPAC1280 library (AID 687035; in the data active means inhibition above about 37%). The following applies: Purified HCV NS3 helicase, Cy5-dT15 ssDNA binding fluorescence polarization; stronger effect = higher value; concentration not given here.
The nature of test [9]: Cy5 fluorescence quenching or enhancement artefacts, artefact control for HCV NS3 helicase inhibitor project, biochemical, LOPAC1280 (AID 687037). Particulars: Cy5-DNA-NS3h complex fluorescence interference counterscreen.

Values joined by “and” are separate entries in the source; they are usually repeats but may differ in a detail not shown here. Identical values can stand only once. A structure can be active in one record and inactive in another. Active and inactive are the calls of the source. Unless noted, how the calls were made is not given here.

As to `Cn1nnc2c(C(N)=O)ncn2c1=O`, the parasite load remaining in [1] is 106% (inactive) and 19.4% (inactive). Also, the viability in test [1] is 79.6% and 80.5%. Also, the results for the fluorescence ratio in test [2] and in test [5] were 1.03 (inactive) and 0.9 (inactive), respectively. Besides, the inhibition was -5.94% (inactive) in [3] and -0.87% (inactive) in test [4]. In addition, the z-score in test [6] is -0.72 (inactive). Besides, the nuclear beta-catenin stimulation in test [7] (at 10 µM) was -1.7% (inactive); in [7] (stimulation, at 2 µM) it was 0%.
Consider `Cc1nc2n(c(=O)c1CCN1CCC(c3noc4cc(F)ccc34)CC1)CCCC2`, for which the parasite load remaining in test [1] was 83.8% (inactive) and 28.6% (inactive) and 49.1% (inactive). Further, the viability in test [1] was 76.9% and 60.3% and 97.5%. The figures for the fluorescence ratio in test [2] and in [5] were 1.05 (inactive) and 1.02 (inactive), respectively. The inhibition in [3] is 3.56% (inactive); in [4], 2.21% (inactive). Further, the z-score in test [6] is -1.5 (inactive). For the same molecule, the nuclear beta-catenin stimulation is 4.2% (inactive) in test [7] (at 10 µM) and 4.4% in test [7] (stimulation, at 2 µM).
For `CC(N)C12CC3CC(CC(C3)C1)C2` (configuration not stated), the parasite load remaining in test [1] is 59.2% (inactive) and 69.6% (inactive) and 54.8% (inactive). In addition, in test [1], the viability is 94.8% and 97.2% and 73%. In addition, the fluorescence ratio in [2] was 1.02 (inactive); in [5], 1.03 (inactive). The inhibition in test [3] was -2.27% (inactive); in [4], 1.81% (inactive). The nuclear beta-catenin stimulation is 1.8% (inactive) in test [7] (at 10 µM) and 0.3% in [7] (stimulation, at 2 µM).
`COc1cc(-c2ccc(=O)[nH]n2)ccc1OC(F)F`: in test [1], the parasite load remaining was 107% (inactive) and 103% (inactive) and 31.7% (inactive). The viability in test [1] was 78.6% and 72.5%. In addition, the fluorescence ratio in [2] is 0.99 (inactive); in test [5], 0.94 (inactive). In addition, the figures for the inhibition in test [3] and in test [4] were -2.77% (inactive) and -0.87% (inactive), respectively. In test [6], the z-score was -0.623 (inactive). Besides, the nuclear beta-catenin stimulation is 2% (inactive) in test [7] (at 10 µM) and 0.9% in test [7] (stimulation, at 2 µM).
With `CC(C)(C)NC(=O)[C@H]1CC[C@H]2[C@@H]3CC[C@H]4NC(=O)C=C[C@]4(C)[C@H]3CC[C@]12C`, the parasite load remaining in [1] is 85.8% (inactive) and 62.9% (inactive) and 31.1% (inactive). Further, in test [1], the viability is 103% and 63% and 78%. Besides, the fluorescence ratio was 1.05 (inactive) in test [2] and 1.02 (inactive) in test [5]. Besides, the inhibition is 0.4% (inactive) in [3] and -2.41% (inactive) in [4]. The nuclear beta-catenin stimulation in test [7] (at 10 µM) was 5.2% (inactive); in [7] (stimulation, at 2 µM), 2%.
Consider `C[C@@H]1C[C@H]2[C@@H]3C[C@H](F)C4=CC(=O)C(Cl)=C[C@]4(C)[C@@]3(F)[C@@H](O)C[C@]2(C)[C@@]1(O)C(=O)CO`, for which the parasite load remaining in [1] was 117% (inactive). In [1], the viability was determined as 79.4%. Also, the fluorescence ratio in [2] was 1 (inactive); in test [5] it was 0.96 (inactive). Also, the inhibition was 6.73% (inactive) in test [3] and 7.6% (inactive) in test [4]. Besides, the nuclear beta-catenin stimulation was 1.5% (inactive) in test [7] (at 10 µM) and 1.3% in [7] (stimulation, at 2 µM).
As to `Cc1[nH]cnc1CN1CCc2c(c3ccccc3n2C)C1=O`, in test [1], the parasite load remaining was 109% (inactive). Besides, the viability in test [1] was 87.6%. Moreover, the fluorescence ratio in test [2] was 0.99 (inactive); in [5], 0.96 (inactive). The figures for the inhibition in test [3] and in test [4] were -8.32% (inactive) and -4.72% (inactive), respectively. Further, the z-score in [6] was 0.471 (inactive). The nuclear beta-catenin stimulation in test [7] (at 10 µM) was 1.1% (inactive); in test [7] (stimulation, at 2 µM), 1.4%.
Consider `Oc1c(Cl)cc(Cl)c(Cl)c1Cc1c(O)c(Cl)cc(Cl)c1Cl`, for which the parasite load remaining in [1] was -3.37% (inactive) and -0.17% (inactive) and -0.05% (inactive). The viability in test [1] is 54.9% and 42.6% and 53.4%. For the same molecule, the fluorescence ratio in test [2] was 1.01 (inactive); in test [5], 0.92 (inactive). For the same molecule, the inhibition in [3] is 15.9% (inactive); in [4], 20.1% (inactive). In addition, the nuclear beta-catenin stimulation in [7] (at 10 µM) was 15% (inactive); in test [7] (stimulation, at 2 µM) it was 8.3%.
For `CN(C)CC/C=C1/c2ccccc2COc2ccc(CC(=O)O)cc21`, the parasite load remaining in [1] is 66.3% (inactive) and 36.6% (inactive). In addition, the viability in test [1] was 81.2% and 101%. Also, the figures for the fluorescence ratio in test [2] and in test [5] were 0.96 (inactive) and 0.94 (inactive), respectively. In addition, the inhibition in test [3] is -6.33% (inactive); in [4], -3.54% (inactive). The z-score in test [6] was -0.65 (inactive). Further, the nuclear beta-catenin stimulation in test [7] (at 10 µM) is -0.9% (inactive); in [7] (stimulation, at 2 µM) it was 0.1%.
As for `Nc1nc(F)nc2c1ncn2[C@@H]1O[C@H](CO)[C@@H](O)[C@@H]1O`, in [1], the parasite load remaining was 18.4% (inactive). Also, the viability in test [1] came to 114%. In addition, the fluorescence ratio in test [2] is 1.01 (inactive); in [5] it was 1.02 (inactive). In addition, the inhibition in test [3] is 1.36% (inactive); in test [4], -2.76% (inactive). For the same molecule, the nuclear beta-catenin stimulation in test [7] (at 10 µM) was 0.3% (inactive); in [7] (stimulation, at 2 µM), 2.3%.
As to `O=C(O)/C=C/c1ccc(Cn2ccnc2)cc1`, in test [1], the parasite load remaining is 92.2% (inactive) and 85.3% (inactive) and 50.2% (inactive). Besides, the viability in test [1] is 79.5% and 65.9% and 102%. Further, the fluorescence ratio in [2] is 1.05 (inactive); in test [5] it was 0.97 (inactive). Moreover, the inhibition in [3] is -2.77% (inactive); in test [4] it was -3.95% (inactive). Also, the z-score in test [6] is -0.108 (inactive). For the same molecule, the nuclear beta-catenin stimulation is -2.1% (inactive) in test [7] (at 10 µM) and 1.2% in [7] (stimulation, at 2 µM).
`O=C(NCCN1CCOCC1)c1ccc(Cl)cc1`: the parasite load remaining in [1] is 153% (inactive) and 134% (inactive). Moreover, the viability in test [1] is 108% and 80.7%. The inhibition in [8] was -6% (inactive); in [3], 5.94% (inactive); in test [4] it was 8.37% (inactive). Further, the fluorescence ratio (interference) in test [9] was 0.9 (inactive). The fluorescence ratio was 1.03 (inactive) in test [2] and 0.99 (inactive) in [5]. Besides, the z-score in test [6] was -0.561 (inactive). Further, the nuclear beta-catenin stimulation in [7] (at 10 µM) was 0.1% (inactive); in [7] (stimulation, at 2 µM) it was 0.4%.
With `CCOC(=O)C1=C(C)NC(C)=C(C(=O)OCC)C1c1ccccc1/C=C/C(=O)OC(C)(C)C`, the parasite load remaining in test [1] is -0.13% (active) and 24.4% (inactive). Moreover, the viability in [1] is 74.1% and 104%. Further, the fluorescence ratio in [2] and in [5] was 0.9 (inactive) in each case. The inhibition is 3.28% (inactive) in test [3] and 3.54% (inactive) in [4]. Besides, the z-score in test [6] is -0.248 (inactive). The nuclear beta-catenin stimulation in test [7] (at 10 µM) is 3% (inactive); in test [7] (stimulation, at 2 µM) it was 1.2%.
On to `COc1cc2c(cc1OC)C(=O)C(CC1CCN(Cc3ccccc3)CC1)C2` (configuration not stated), for which the parasite load remaining in test [1] was 49.6% (inactive) and 67.4% (inactive). For the same molecule, the viability in test [1] was 93.5% and 63.1%. In addition, the fluorescence ratio in [2] is 1.07 (inactive); in [5], 1.04 (inactive). In addition, the inhibition was 1.98% (inactive) in [3] and 1.44% (inactive) in test [4]. The z-score in [6] was 0.0126 (inactive). The nuclear beta-catenin stimulation in test [7] (at 10 µM) was -1% (inactive); in test [7] (stimulation, at 2 µM), -0.2%.
For the molecule `C[C@@H]1CN(CCCn2c3ccccc3c3ccccc32)C[C@H](C)N1`, in test [1], the parasite load remaining is 35.7% (inactive). Besides, the viability in [1] stood at 37.6%. Besides, the fluorescence ratio in [2] and in test [5] was 0.94 (inactive) each time. For the same molecule, the inhibition in test [3] was -6.33% (inactive); in test [4], 1.18% (inactive). Besides, in test [6], the z-score was -0.119 (inactive). The nuclear beta-catenin stimulation was 6.5% (inactive) in test [7] (at 10 µM) and 4.9% in [7] (stimulation, at 2 µM).

What is called viability is a read-out of living cells in per cent, often relative to untreated cells. A word on the inhibition: it is the change of the read-out against control, counted positive when it falls.
